Data published in the OligoGym collection.
Further: reference of the scale not given here.

These sequences were tested against HIST2H2AB (assay: pooled miR-30 sensor sort-seq; sequence = guide strand). Details: shRNA.
TCTTCGTCATTCCTCACGGCTA was tested, and the sensor-assay potency score (higher = more potent) was -1.31. TTGAGCTCTTCGTCATTCCTCA was tested, and the sensor-assay potency score (higher = more potent) was 0.203. TTGTGACTCTCCGTTTTCTTGG gave a sensor-assay potency score (higher = more potent) of -0.765. TTCGTCATTCCTCACGGCTAGT showed a sensor-assay potency score (higher = more potent) of -0.686. For ACTTGTTGAGCTCTTCGTCATT, the sensor-assay potency score (higher = more potent) was -1.57. In the case of TGGATATTGGGCAAGACGCCGC, the sensor-assay potency score (higher = more potent) is reported as -1.14. TAACTTGTTGAGCTCTTCGTCA showed a sensor-assay potency score (higher = more potent) of -0.534. TTTTCTTGGGCAACAGGACAGC was tested, and the sensor-assay potency score (higher = more potent) was -1.07. With GTAACTTGTTGAGCTCTTCGTC the sensor-assay potency score (higher = more potent) was -0.977. In the case of TTGGGCAACAGGACAGCCTGGA, the sensor-assay potency score (higher = more potent) is reported as 0.319. Work on AACTTGTTGAGCTCTTCGTCAT yielded a sensor-assay potency score (higher = more potent) of -0.274. Work on TGACTCTCCGTTTTCTTGGGCA yielded a sensor-assay potency score (higher = more potent) of 0.0701.
